Bioassay records: PubChem BioAssay, Broad Institute
Hits are enriched below; roughly 2.2% of the tested compounds scored in any of these assays.
CSC inhib: cancer stem cell viability inhibitors, primary screen, luminescence; cancer stem cell-like cells viability; inhibition, % at 7.5 µM; 1.1% of 300,000 active; AID 2717, 2010; in the data active = inhibition above about 75%; inconclusive = no clear call, values can overlap the other calls; tested in HMLE shEcad cells
PfHsp90 set2: growth inhibition of PfHsp90-expressing yeast, primary screen, antimalarial PfHsp90 inhibitor project, S. cerevisiae, BacTiter-Glo luminescence, single point, set 2. BacTiter-Glo ATP, 48 h; yeast lacking PDR1 and PDR3 efflux regulators. inhibition, % at 9.4 µM. 0.32% of 310,000 active. AID 504621, 2011;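 active = every replicate shows inhibition above about 80%, whatever the replicate mean, limit read from the data; inconclusive = mean inhibition reaches the set limit but some replicate falls short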;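 also: 0% = DMSO neutral controls and 100% = 20 µM radicicol positive controls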
Beta apoptosis: inhibitors of cytokine-induced beta cell apoptosis, primary screen, luminescence; INS-1E cytokine-induced death, ATP luminescence, 48 h; percent of positive-control rescue, neutral wells zero; protection from apoptosis, % (no concentration beside the values); 0.8% of 300,000 active; AID 435005, 2010;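 active = Every replicate reaches about 75%, or at least half do and their mean reaches it too, limit read from the data; inconclusive = At least half of replicates reach the limit but their mean does not; inactive = Under half of replicates reach the limit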;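 also: 0% = cytokine-treated negative control wells and 100% = positive control rescue; higher means more ATP so stronger rescue from cytokine killing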
Shn3 3UTR inh: reduction of Shn3 3'UTR firefly luciferase signal, primary screen, Schnurri-3 inhibitor project, cell-based, Clone20 osteoblasts, set 2; inhibition, % at 12.5 µM; Clone20 osteoblast Shn3 3'UTR firefly luciferase, 24 h; 0.52% of 360,000 active;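 active = mean inhibition of at least 75% with every replicate also reaching 75%; inconclusive = mean inhibition at least 75% but some replicate below; inactive = mean inhibition below 75%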;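 also: 0% = median of neutral control wells and 100% = pilot-screen positive control compound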
Calb FLC: C. albicans growth inhibition with fluconazole, primary screen, CaCi-2 strain, Alamar Blue fluorescence. C. albicans CaCi-2 (fluconazole-resistant clinical isolate) + fluconazole, 48 h. growth inhibition, % (test concentration not listed). 0.57% of 300,000 active;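 active = growth inhibition above about 58% in most replicates, limit read from the data, passing the limit was not always enough; inconclusive = exactly half the replicates above a set limit; inactive = most replicates below a set limit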;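 also: all wells also contain fluconazole at 8 µg/ml as a sub-toxic cotreatment; 0% = median of DMSO wells and 100% = median of geldanamycin control wells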
An asterisk follows results filed as active; ? = inconclusive; . = no result given.

SMILES	CSC inhib	PfHsp90 set2	Beta apoptosis	Shn3 3UTR inh	Calb FLC
CC(C)(C)c1cc[n+](C2=C([O-])c3ccccc3C(=O)/C2=N\S(=O)(=O)c2ccccc2)cc1	27	.	82*	-9	7
CCCCC[C@@H]1C=C(C(=O)O)[C@H](c2ccc(Cl)c(Cl)c2)N1S(=O)(=O)c1ccc(C)cc1	98*	-26	-1	-3	.
CCc1nn(CC(=O)N2CCN(c3ccc(OC)cc3)CC2)c(=O)c2cc3occc3n12	-13	12	-4	16	-1
N/C(Cc1ccc(Cl)c(Cl)c1)=N\OC(=O)c1cccs1	-6	104*	-4	-29	101*
O=C(O)c1cccc(NC(=S)N/N=C/c2cccc(O)c2)c1	-7	3	2	-3	-28
O=C1CC(N2CCN(c3ccc(O)cc3)CC2)C(=O)N1c1ccc2c(c1)OCO2 (configuration not stated)	3	4	-2	16	0
O=C(NC(Nc1nc2ccc([N+](=O)[O-])cc2s1)(C(F)(F)F)C(F)(F)F)c1ccccc1Cl	98*	7	109*	90*	64
CCOC(=O)C1CCN(C(=O)c2c(C)oc3c2C(=O)c2ccccc2C3=O)CC1	60	10	102*	1	-4
COc1ccc(OCC(O)Cn2c(=N)n(Cc3ccccc3)c3ccccc32)cc1 (configuration not stated)	16	13	28	77	?
CCN(CC)CCNC(=O)Cn1cnc2sc(C)c(S(=O)(=O)N3CC(C)CC(C)C3)c2c1=O (configuration not stated)	5	-3	0	-17	-20
C=C(C)COc1ccc(-c2[nH]ncc2-c2ccc(OC)cc2)c(O)c1	?	22	-9	10	0
CCNc1nc(NC(C)(C)C)nc(SCC(N)=O)n1	-13	-8	-9	15	-31
CC(C)(c1ccccc1)c1ccc(OCCCN2CCNCC2)cc1	80*	9	9	5	-2
O=c1[nH]c2c(c(=O)[nH]1)OCN(Cc1ccccc1)C2	.	11	.	-15	.
CC(C)(Sc1ccc(CCN(CCCCC2CCCCC2)C(=O)NC2CCCCC2)cc1)C(=O)O	99*	5	-1	4	.
COc1ccccc1C(NC(C)=O)c1cc(Cl)c2cccnc2c1O (configuration not stated)	101*	-19	94*	?	-6
Cc1sc2nc(C3CC3)nc(SCC(=O)NCc3ccco3)c2c1C	-8	84*	5	30	1
COCCNC(=S)N(CCc1c(C)[nH]c2ccc(Cl)cc12)Cc1cccs1	79*	-7	0	2	23
C=CCSc1nc2sc3c(c2c(=O)n1CC=C)CCc1ccccc1-3	5	-9	-2	5	8
O=C(COc1ccccc1)Nc1cccc(-c2nc3cc4ccccc4cc3[nH]2)c1	88*	.	33	-74	109*
O=C(OCc1nnc(-c2ccccc2)o1)C1CC(=O)N(Cc2ccco2)C1 (configuration not stated)	-12	-4	-1	-18	0
CCCOc1cc(NCc2ccccc2)c2ncn(C(C)C)c2c1	46	6	124*	6	.
CC1=C(C(=O)N(C(C)C)C(C)C)CC(CC(=O)NC2CCCC2)C(=O)N1Cc1ccc(F)cc1 (configuration not stated)	.	.	.	-6	.
CC(=NNC(=S)N1CC2CCC(CC2)C1)c1cnccn1	.	145*	.	84*	.
S=C(NN=C(c1ccccc1)c1ccccn1)N(Cc1ccccn1)Cc1ccccn1	.	?	.	91*	.
SMILES	CSC inhib	PfHsp90 set2	Beta apoptosis	Shn3 3UTR inh	Calb FLC
O=C(/C=C/c1ccc2c(c1)OCO2)Nc1nc(-c2ccc(F)cc2F)cs1	95*	.	42	.	-8
O=S(=O)(Nc1ncnc2scc(-c3ccc(F)cc3)c12)c1cc(F)ccc1F	32	16	3	4	11
C#CCOCCOCCOCCNc1nc(N2CCN(C(=O)CCCCCCCCCCNC(=O)Cn3cc(C[C@@H](C)O)nn3)CC2)nc(N2CCN(C(=O)CCCCCCCCCCNC(=O)Cn3cc(C[C@@H](C)O)nn3)CC2)n1	63	-3	22	14	.
CCN(CC(=O)Nc1ccc(OC)cc1)CC(=O)Nc1cccc(S(=O)(=O)N2CCOCC2)c1	.	.	.	7	.
O=[N+]([O-])c1ccc(C=CC=Cc2ccccc2)cc1	.	.	.	-66	.
CC(C)CC(=O)NC(NC(=S)Nc1cccc2cccnc12)C(Cl)(Cl)Cl (configuration not stated)	2	-15	-2	39	-2
CC1(OC(=O)c2ccco2)C(=O)C=C2C=C(c3ccsc3)OC=C2C1=O (configuration not stated)	0	.	-7	.	2
CC(Sc1nnc(C2CC2)n1C1CC1)C(=O)Nc1ccccc1C#N (configuration not stated)	.	-4	0	6	.
CCN(CC)c1ccc(/C=N/NC(=O)CCC(=O)NCc2ccccc2)c(O)c1	82*	5	98*	74	-1
